Source: PubChem BioAssay
Compounds with a hit are over-represented: about 5.7% of the library has one in this group of screens.
NPSR antag – qHTS Assay for Antagonists of the Neuropeptide S Receptor: cAMP Signal Transduction; 220,000 tested, 1% active; CHO-NPSR cells, cAMP TR-FRET, antagonist mode; Potency, µM (series often up to 38.3 µM), for inactives: top-dose activity change, negative = inhibition, most hits filed as inhibitors; also: nearly all actives have a fitted effect of over 50% in size
Target sequence (Q6W5P4 whole entry, looked up): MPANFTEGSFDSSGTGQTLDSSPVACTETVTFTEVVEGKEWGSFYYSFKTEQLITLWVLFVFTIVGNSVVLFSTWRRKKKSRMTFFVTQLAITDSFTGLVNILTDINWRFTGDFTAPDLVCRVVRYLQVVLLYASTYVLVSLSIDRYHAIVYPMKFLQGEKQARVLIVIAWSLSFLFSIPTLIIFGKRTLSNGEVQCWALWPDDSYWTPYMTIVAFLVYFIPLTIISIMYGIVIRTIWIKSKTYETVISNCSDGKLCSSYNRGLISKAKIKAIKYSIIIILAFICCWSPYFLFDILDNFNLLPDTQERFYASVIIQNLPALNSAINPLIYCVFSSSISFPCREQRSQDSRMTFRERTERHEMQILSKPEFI
RORgamma inh – qHTS for inhibitors of ROR gamma transcriptional activity | Nuclear receptor ROR-gamma (Mus musculus), P51450 | Drosophila S2 Gal4-RORgamma UAS-luciferase reporter, 20 h | Potency, µM (series often up to 53.6 µM), without a hit: at the top dose activity change, negative = inhibition, most hits filed as inhibitors | 310,000 tested, 5.4% active | AID 2551, 2010; also: nearly all actives have a fitted effect of over 60% in size
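Stable Schneider cell line, Gal4 DNA-binding domain fused to ROR gamma, UAS-luciferase. Cmpd 1 hr RT → CuSO4 700 uM final → 20 hr RT → luciferase reagent 10 min → luminescence.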
Gal4-VP16 FLuc – VP16 counterscreen qHTS for inhibitors of ROR gamma transcriptional activity; Drosophila S2 Gal4-VP16 UAS-luciferase, luminescence, 20 h; Potency, µM (doses to about 53.6 µM), for the others: at the top dose activity, negative = inhibition, actives largely listed as inhibitors; 310,000 tested, 3.5% active; AID 2546, 2010;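 also: Gal4-VP16 expression switched on by copper sulfate through the metallothionein promoter; nearly all actives have a fitted effect of over 50% in size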
B2AR arrestin – qHTS assay of beta-arrestin-biased ligands of beta2-adrenergic receptor; Potency, µM (highest dose often 46.1 µM), for the others: at the top dose activation, usual class: activators; beta-arrestin recruitment to beta2AR, cell-based reporter; 330,000 tested, 0.02% active;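 also: 0% = DMSO controls and full agonism = EC100 isoproterenol or metaproterenol; nearly all actives have a fitted effect of over 65% in size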
* hit, by the source's call; ? = inconclusive; . = no result shown; [ ] = dose if it differs, or a comment. Calls follow the shape of the dose curve; as a rule, active = well fitted curve in the direction sought with a large enough effect; inconclusive = small, poorly fitted or top-dose-only effect, or another doubt; inactive = no such curve, though single readings can be large; an effect the other way counts as inactive or inconclusive. Unless noted, % is scaled to controls: 0 for no effect and ±100 for the full control effect; potency is read from the fitted curve at half-maximal effect.

SMILES | NPSR antag | RORgamma inh | Gal4-VP16 FLuc | B2AR arrestin
OCC[C@H]1C[C@H](O)[C@@H](O)[C@@]2(CCc3ccccc3O2)O1 | . | . | . | 0%
O=C(O)c1cc(N(Cc2ccccc2O)Cc2cc(O)ccc2O)ccc1O | . | 28% | -15% | .
Cc1cc(C)c(C)c(OCCCn2ccnc2)c1 | 5%[46.1 µM] | 16µM* | -10% | 0%
Cc1ccc(/C=N/N=C2/NC(=O)C(CC(=O)Nc3ccc(Cl)cc3)S2)o1 (stereo not drawn) | 7% | 11µM* | ? | 0%
CC(/C=N/n1c(-c2ccc(C)cc2)n[nH]c1=S)=C\c1ccco1 | -24% | 2.8µM* | 2.8µM* | 0%
COc1ccc(NC(=S)N/C(=N/S(=O)(=O)c2ccc(C)cc2)c2ccccc2)cc1 | -9% | -89% | -26% | 0%
CN=CC1=C(O)c2ccccc2C1=O | 0%[46.1 µM] | 15% | -6% | 0%
Cc1noc(C)c1-c1cncnc1NCc1cccnc1 | . | -30% | 5% | .
S=C(Nc1cccc(Cl)c1)N(CCCN1CCCC1)Cc1cccn1Cc1ccc(Cl)cc1 | 10µM* | 18µM* | ? | 0%
COc1ccccc1NC(=S)NCC1CCCO1 (stereo not drawn) | 21% | ? | ? | 0%
Cc1ccc(C(=O)NC(=S)NCC2CCCO2)cc1[N+](=O)[O-] (stereo not drawn) | 2% | 7.1µM* | ? | 3%
Cn1c(NC(=S)Nc2ccccc2)nc2ccccc21 | 3%[46.1 µM] | 0.5µM* | 1µM* | 0%
COc1c(C(=O)NCCSC(C)(C)C)ccc2ccccc12 | -14% | 2.2µM* | 0% | 0%
Cc1ccc(NC(=O)CSc2ncnc3ccccc23)cc1S(=O)(=O)N1CCCCCC1 | -55% | ? | ? | 0%
CCNC(=S)N1N=C2c3ccccc3CCC2C1c1ccc(F)cc1 (stereo not drawn) | ? | 8.9µM* | ? | 0%
O=C(NNc1cc(N2CCCC2)nc(N2CCCC2)n1)c1ccc([N+](=O)[O-])cc1 | 11% | 1.4µM* | 3.2µM* | 0%
NNc1nc(Nc2ccccc2)nc(N2CCCCC2)n1 | -17%[46.1 µM] | 5µM* | 7.1µM* | 0%
COc1ccc(/C=N/NC(=S)NC2CCS(=O)(=O)C2)cc1OC (stereo not drawn) | -11%[46.1 µM] | 16µM* | ? | 0%
C=C(C)CNC(=S)N/N=C/C1=CCC2CC1C2(C)C (stereo not drawn) | 6%[46.1 µM] | 0.79µM* | 1.6µM* | 3%
CCCCCCS(=O)Cc1ccccc1 (stereo not drawn) | -5%[46.1 µM] | 20% | -3% | 0%
CC1(C)NC(=O)N(CCCCOc2ccccc2[N+](=O)[O-])C1=O | 13% | 5% | 4% | -1%
COc1ccc(-n2c(SCC(=O)NCC3CCCO3)nc3c(c2=O)SC(C)C3)cc1 (stereo not drawn) | . | -8% | 1% | 0%
Fc1ccc(CNC(=S)Nc2ccccc2Cl)cc1 | -4% | 11µM* | ? | 0%
Cc1cccc(N2C(=S)N=C(Nc3c(C)cccc3C)C23CCOC(C)(C)C3)c1 (stereo not drawn) | -3%[46.1 µM] | 7% | -7% | 0%
Cc1cc(-c2ccc(C(C)C)c(S(=O)(=O)N3CCC(C)CC3)c2)on1 | . | 1% | 4% | -1%
SMILES | NPSR antag | RORgamma inh | Gal4-VP16 FLuc | B2AR arrestin
COc1ccc([C@]23Cc4ccccc4C(O2)c2c(cc(-c4ccccc4)oc2=O)O3)cc1 | . | 39%[10 µM] | -5%[10 µM] | 0%[9.22 µM]
CN(C)C(=O)COc1ccc(C(=O)/C=C/c2cccnc2)cc1 | . | 18µM* | ? | 0%
CC1=C(C(=O)OCc2ccccc2)C(c2ccccc2Cl)NC(=O)N1CCCCCC(=O)O (stereo not drawn) | . | 1.8µM* | -10% | 0%
N#C/C(=C(/O)C(Cl)(Cl)Cl)c1nc2ccccc2[nH]1 | -28% | ? | ? | 0%
O=c1c2ccccc2nc(-c2ccccc2)n1CCN1CCOCC1 | -11%[46.1 µM] | 7% | -2% | 0%
Cc1[nH]n2c(=O)c3c(nc2c1-c1cccc2ccccc12)CCC3 | ? | 13µM* | ? | 0%
CC(=O)NC(CC(=O)Nc1nc(-c2ccc(N(C)S(C)(=O)=O)cc2)cs1)c1ccccc1 (stereo not drawn) | . | 4% | 11µM* | 0%
CC(C)CN1CCC2(CC1)CCN(S(=O)(=O)c1ccccc1)CC2 | . | 6% | 6% | .
Cc1ccc(/C=N/n2c(-c3cccc(Cl)c3)n[nH]c2=S)o1 | 5% | 5µM* | ? | 0%
CCOc1ccc(Br)cc1S(=O)(=O)NCc1ccncc1 | -13% | 20% | -4% | -2%
Nc1oc2ccccc2c(=O)c1-c1ccc2c(c1)OCO2 | . | -14% | 3% | 0%
O=c1c2c(nc3c(-c4ccc(Cl)cc4)c[nH]n13)CCCC2 | -17%[46.1 µM] | 2.2µM* | 6.3µM* | 0%
Nc1cc(=O)[nH]c(SCC(=O)NNC(=O)Cc2ccccc2)n1 | 12% | -11% | -17% | 0%
NC(=O)C1CCN(C(=S)NCCc2ccccc2)CC1 | 4% | -29% | 8% | 0%
CN(C)C(=O)c1ccc(NC(=O)COC(=O)C2CCN(S(=O)(=O)c3ccc4c(c3)OCCO4)CC2)cc1 | . | . | . | -4%
Cc1noc(C)c1-c1nccc(NCc2cccnc2)n1 | . | -44% | 23% | .
CCOC(=O)Cn1c(=O)oc2cc(S(=O)(=O)NCCc3ccc(C)cc3)ccc21 | -16%[46.1 µM] | ? | ? | 0%
COc1ccc(C(=O)Nc2nnc(SCC(=O)Nc3ccc(NC(C)=O)cc3)s2)c(OC)c1 | . | ? | -28% | -1%
Cc1ccccc1/C=c1\s/c(=C\C(=O)C(C)(C)C)[nH]c1=O | ? | ? | 0.89µM* | 0%
CC(C)(C)c1ccc(/C=N/N2C(=O)CSC2=S)cc1 | . | 10µM* | ? | 0%
C=C(C#N)C(=O)OCC | . | 13% | -3% | .
CCOC(=O)C1=C(Cc2ccc(F)cc2)C(=O)c2ccccc2C1=O | ? | 14µM* | -26% | -1%
c1cc2c3c(c1)ccc1cccc(c13)C2 | . | 8% | 3% | .
COc1ccc(Oc2ncc3nc(CCc4ccccc4)c(=O)n(C4CC4)c3n2)cc1 | . | -4% | 9% | .
C/C(=N\NC(=S)Nc1cccc(C)c1)c1ccccc1 | -24%[46.1 µM] | 1.1µM* | 7.9µM* | 4%
SMILES | NPSR antag | RORgamma inh | Gal4-VP16 FLuc | B2AR arrestin
COC(=O)C1=C(C)N(Cc2ccccc2)[C@]23O[C@](C(=O)OC)(C(=O)N2C1c1ccccc1)C1CCOC(=O)C13 (stereo partly drawn) | . | -14%[10 µM] | 2%[10 µM] | .
O=C(OCC(=O)N1CCc2ccccc21)[C@@H]1CC(O)CN1S(=O)(=O)c1ccc(Cl)cc1 (stereo partly drawn) | . | . | . | 0%
Cn1cccc1C(=O)N1CCC2(CCN(Cc3ccncc3)CC2)CC1 | . | -5% | -2% | .
O=C(O)CC/C=C\CC[C@H]1[C@@H](N2CCCCC2)[C@@H](O)C[C@@H]1OCc1ccc(-c2ccccc2)cc1 | . | 8% | -4% | .
CCC[C@H]1C[C@H](C(=O)N[C@@H]([C@H]2O[C@@H](SC)[C@@H](O)[C@@H](O)[C@@H]2O)[C@H](C)Cl)N(C)C1 | . | -21%[16.9 µM] | ? | .
C/C(=N\Nc1nc(N2CCCCCC2)nc(N2CCCCCC2)n1)c1ccccc1 | ? | 3.2µM* | -16% | 0%
CC(NC(N)=O)C(=O)Nc1ccc(Cl)c(S(=O)(=O)Nc2ccc(Br)cc2)c1 (stereo not drawn) | -1% | 6.3µM* | 3.2µM* | 0%
CSc1ccc(/C=N/NC(=O)CNc2cccc3ccccc23)cc1 | -30% | 35µM* | ? | 0%
O=C(NC(=S)N1CCN(c2ccccn2)CC1)c1ccccc1 | 5% | 2.2µM* | 4.5µM* | -2%
CCc1ccc(OCC(=O)Nc2ccncc2)cc1 | . | 39%[1.91 µM] | 3.5µM* | 0%
CCNC(=S)NNC(=O)CCn1cc(C)cn1 | 8% | 6.3µM* | ? | 3%
